We go through five compounds from PubChem BioAssay.

Activity calls are given as the source filed them.

The subject of test [1] is Human papillomavirus type 1a protein E7 (residues 44-93). Kind of test: HPV1a E7 fragment binders on microarrays, primary screen, biochemical, small-molecule microarray, residues 44-93, 635 nm fluorescence (AID 1108).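 Further: E7 fragment applied at 1 µg/mL in TBST for 1 h at 4 C; score combines spot fluorescence with its signal to noise ratio.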 Conditions: small-molecule microarray binding, fluorescence 635 nm; higher = more signal.
The nature of test [2]: modulators of HCV replicon luciferase signal, primary screen, HCV replication inhibitor project, Huh7 cells, luciferase reporter (AID 1109).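 Further: huh7 hepatoma cells harbouring a luciferase neomycin HCV replicon reporter; luciferase luminescence as measure of HCV replicon replication; test concentration not given here.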 The conditions noted are these: 48 h, higher = more signal.
The target of test [3] is Left-right determination factor 2 (Homo sapiens) (UniProt O00292). Briefly: LEFTY2 binders on small-molecule microarrays, primary screen, biochemical, small-molecule microarray, 635 nm fluorescence scan (AID 1110). Conditions: LEFTY2 binding, higher = more signal.
Sequence of Left-right determination factor 2 (Homo sapiens) (O00292 whole entry, looked up): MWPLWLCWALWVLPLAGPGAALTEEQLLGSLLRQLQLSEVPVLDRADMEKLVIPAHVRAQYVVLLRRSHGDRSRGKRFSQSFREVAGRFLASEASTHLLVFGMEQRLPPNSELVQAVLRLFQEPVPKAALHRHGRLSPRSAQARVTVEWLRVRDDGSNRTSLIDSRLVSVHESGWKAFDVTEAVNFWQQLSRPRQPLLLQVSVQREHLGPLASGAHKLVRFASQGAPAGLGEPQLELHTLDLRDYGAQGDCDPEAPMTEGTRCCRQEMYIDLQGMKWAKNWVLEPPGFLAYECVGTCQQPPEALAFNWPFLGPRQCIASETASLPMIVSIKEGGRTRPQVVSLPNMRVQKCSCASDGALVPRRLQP
In test [4] the target is Calmodulin-1 (Homo sapiens) (UniProt P0DP23). Briefly: CALM1 binders on microarrays, EGTA buffer, profiling panel, biochemical, small-molecule microarray, Cy5-labelled CALM1 (AID 1111).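 Further: labelled calmodulin applied in Tris saline Tween buffer holding calcium plus EGTA and DTT.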 Conditions: Cy5-CALM1 binding fluorescence, higher = more signal.
For test [5] the target is unchanged. Kind of test: calcium-bound CALM1 binders on microarrays, profiling panel, artefact control for SMM control-protein annotation, biochemical, small-molecule microarray, Cy5-labelled CALM1, plus calcium (AID 1112).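 Further: score merges spot fluorescence with signal to noise from triplicate slides.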 Conditions: Cy5-CALM1 binding fluorescence, higher = more signal.
Test [6] can be described thus: small-molecule microarray binders of probe aWnt5a, primary screen, biochemical, biotinylated probe, 635/667 nm fluorescence (AID 1113).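 Further: score merges 667 nm fluorescence intensity with signal-to-noise per printed feature.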 Conditions: higher = more signal.
Test [7] is described as follows: small-molecule microarray binders of probe aShh, primary screen, biochemical, biotinylated probe, 635/667 nm fluorescence (AID 1114).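 Further: probe is biotin-labelled aShh protein from a stem cell growth factor screen; measures binding of labelled protein to compounds printed on the slide; score merges feature fluorescence at 667 nm with signal-to-noise.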 The conditions noted are these: higher = more signal.
Test [8] can be described thus: small-molecule microarray binders of probe aNog, primary screen, biochemical, biotinylated probe, 635/667 nm fluorescence (AID 1115).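 Further: probe is biotinylated aNog protein used at 0.15 µg/mL for 1 h at 4 C; z-score combines 667 nm fluorescence of each spot with its signal to noise.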 The conditions noted are these: higher = more signal.
Test [9] deals with Torsin-1A-interacting protein 1 (Homo sapiens) (UniProt Q5JTV8). Briefly: LAP1 binders from COS7 cell lysate, primary screen, small-molecule microarray, 635/667 nm fluorescence (AID 1116). The conditions noted are these: COS7-hLAP1 lysate binding, 635 nm fluorescence, higher = more signal.
Sequence of Torsin-1A-interacting protein 1 (Homo sapiens) (Q5JTV8 whole entry, looked up): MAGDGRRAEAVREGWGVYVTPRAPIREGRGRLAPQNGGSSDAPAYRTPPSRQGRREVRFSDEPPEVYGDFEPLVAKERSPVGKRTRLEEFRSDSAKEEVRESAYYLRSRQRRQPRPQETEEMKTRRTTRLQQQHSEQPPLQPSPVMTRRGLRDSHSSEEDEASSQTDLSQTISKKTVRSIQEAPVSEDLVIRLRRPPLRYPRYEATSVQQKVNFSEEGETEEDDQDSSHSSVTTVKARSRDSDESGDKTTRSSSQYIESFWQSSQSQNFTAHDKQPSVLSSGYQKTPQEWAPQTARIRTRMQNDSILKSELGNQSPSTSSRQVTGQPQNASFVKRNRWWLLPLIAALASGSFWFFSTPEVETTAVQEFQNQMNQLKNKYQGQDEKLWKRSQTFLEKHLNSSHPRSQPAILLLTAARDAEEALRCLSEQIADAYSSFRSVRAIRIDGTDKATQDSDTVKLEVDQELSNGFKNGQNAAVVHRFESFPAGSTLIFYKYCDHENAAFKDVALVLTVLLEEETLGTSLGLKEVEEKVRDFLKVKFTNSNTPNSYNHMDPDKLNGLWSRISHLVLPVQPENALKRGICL
Test [10] has as its target Alpha-bungarotoxin (Bungarus multicinctus) (UniProt P60615). Kind of test: alpha-bungarotoxin binders on microarray, profiling panel, artefact control for SMM control protein annotation, biochemical, small-molecule microarray, Alexa647 label, 635/667 nm fluorescence (AID 1117). The conditions noted are these: alpha-BTX-A647 binding fluorescence, higher = more signal.
The target in the next test is Albumin (Bos taurus) (UniProt P02769). Kind of test: bovine serum albumin binders on microarray, profiling panel, artefact control for SMM control protein annotation, biochemical, small-molecule microarray, Alexa647 label, 635/667 nm fluorescence (AID 1118).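 Further: score merges 667 nm emission intensity and signal-to-noise per printed compound spot.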 Conditions: BSA-A647 binding, fluorescence 635 nm, higher = more signal.
Sequence of Albumin (Bos taurus) (P02769 whole entry, looked up): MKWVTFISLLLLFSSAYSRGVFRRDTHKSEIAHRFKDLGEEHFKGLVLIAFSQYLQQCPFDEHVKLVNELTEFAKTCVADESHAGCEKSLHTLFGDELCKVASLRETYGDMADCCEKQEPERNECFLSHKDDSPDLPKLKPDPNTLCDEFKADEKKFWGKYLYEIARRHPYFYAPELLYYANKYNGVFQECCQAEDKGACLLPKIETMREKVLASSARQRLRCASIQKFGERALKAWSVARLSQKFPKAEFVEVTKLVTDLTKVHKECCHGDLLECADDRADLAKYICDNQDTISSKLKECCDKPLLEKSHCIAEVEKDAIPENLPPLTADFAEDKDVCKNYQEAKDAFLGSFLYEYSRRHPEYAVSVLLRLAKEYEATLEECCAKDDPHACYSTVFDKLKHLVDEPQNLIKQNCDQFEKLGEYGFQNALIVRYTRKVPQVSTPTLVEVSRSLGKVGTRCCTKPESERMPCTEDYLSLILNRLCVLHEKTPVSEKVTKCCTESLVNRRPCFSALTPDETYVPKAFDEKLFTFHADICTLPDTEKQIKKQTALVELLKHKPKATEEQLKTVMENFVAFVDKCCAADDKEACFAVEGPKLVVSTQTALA
A short description of test [11]: small-molecule microarray binders of probe aXIP, primary screen, biochemical, NeuroSMM set, 635/667 nm fluorescence (AID 1119).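 Further: probe is the protein aXip251-270 applied at 1 µg/mL to compound-printed slides; binding of probe to printed compounds measured as 667 nm fluorescence plus signal to noise.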 The conditions noted are these: higher = more signal, called active from +8 up or from −8 down.
Test [12] is described as follows: small-molecule binders of probe aNOTCH3, primary screen, biochemical, small-molecule microarray, 635/667 nm fluorescence (AID 1120).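 Further: probe is a biotin-tagged antibody raised against NOTCH3 rather than NOTCH3 protein; score merges spot fluorescence near 667 nm with spot signal to noise.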 The conditions noted are these: higher = more signal.
A short description of test [13]: small-molecule binders of probe aNOTCH2, primary screen, biochemical, small-molecule microarray, 635/667 nm fluorescence (AID 1121).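 Further: score merges feature fluorescence read at 667 nm with its signal to noise.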 The conditions noted are these: higher = more signal.
Test [14] addresses Carbonic anhydrase 2 (Homo sapiens) (UniProt P00918). Kind of test: CAII small-molecule binders, profiling panel, biochemical, small-molecule microarray, Alexa647-labelled CAII (AID 1122). Conditions: CAII-A647 binding fluorescence, higher = more signal.
Test [15] can be described thus: COS7 lysate on small-molecule microarray, probe aHis, 635 nm (AID 1123).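 Further: z-score combines 667nm fluorescence intensity with signal-to-noise per printed compound spot.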 The conditions noted are these: COS7 cell lysate, fluorescence, higher = more signal.
Test [16] in a line: compound binding in COS7 lysate, probe aLAP1, primary screen, cell lysate, small-molecule microarray (AID 1124).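 Further: lysate comes from COS7 cells expressing LAP1 and is applied at 0.3 µg/mL; score merges spot fluorescence near 667 nm with signal-to-noise over triplicate slides.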 The conditions noted are these: probe aLAP1, fluorescence, higher = more signal.
The subject of a further test is Sam68 (KHDRBS1). Kind of test: Sam68 small-molecule binders, primary screen, biochemical, small-molecule microarray, 635 nm fluorescence (AID 1125).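 Further: score merges 667 nm channel intensity with signal to noise over triplicate slides.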 Conditions: small-molecule microarray binding, higher = more signal.
Test [17] relates to Chordin-like protein 2 (CHRDL2). Kind of test: CHRDL2 small-molecule binders, primary screen, biochemical, small-molecule microarray, 635 nm fluorescence (AID 1126).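 Further: printed compound slides probed with Chrdl2 protein at 4 µg/mL for 1 h at 4 C; score merges 667 nm emission intensity with signal to noise over three replicate slides.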 The conditions noted are these: small-molecule microarray binding, fluorescence 635 nm; higher = more signal.
Test [18] addresses Concanavalin-A (Canavalia ensiformis) (UniProt P02866). Kind of test: ConA small-molecule binders, primary screen, artefact control for SMM control protein annotation, biochemical, small-molecule microarray, Alexa647 label, 635 nm (AID 1127).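 Further: z combines 667 nm emission intensity with signal-to-noise across three replicate slides.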 The conditions noted are these: ConA-A647 binding fluorescence, higher = more signal.

Sequence of Concanavalin-A (Canavalia ensiformis) (P02866 whole entry, looked up): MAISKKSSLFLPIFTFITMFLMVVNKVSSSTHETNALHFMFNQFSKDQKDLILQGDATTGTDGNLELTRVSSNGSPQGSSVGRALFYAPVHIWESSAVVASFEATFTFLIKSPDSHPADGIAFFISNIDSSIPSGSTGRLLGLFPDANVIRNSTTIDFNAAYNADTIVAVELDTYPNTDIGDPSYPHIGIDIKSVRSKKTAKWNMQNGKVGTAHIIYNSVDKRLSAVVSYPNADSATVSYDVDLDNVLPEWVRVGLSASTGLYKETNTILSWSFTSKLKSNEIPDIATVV
Sequence of Alpha-bungarotoxin (Bungarus multicinctus) (P60615 whole entry, looked up): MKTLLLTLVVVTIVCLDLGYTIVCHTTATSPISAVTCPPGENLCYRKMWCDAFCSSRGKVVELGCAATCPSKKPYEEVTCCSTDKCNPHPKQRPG

On to `COC(=O)C(CC#Cc1ccc2c(c1)[C@]1(C(=O)N2)[C@H](c2ccc(OCCO)cc2)N2[C@H](c3ccccc3)[C@H](c3ccccc3)OC(=O)[C@H]2[C@@H]1C(=O)O)C(=O)OC`, for which the composite z-score in [1] was 0.324; in test [3] it was 0.431; in [4], 1.23; in test [5], 0.707; in [6], 0.0438; in [7], 0.446. Besides, the composite z-score in test [8] amounted to 0.812; in test [9] it was 2.1; in test [10], 1.83; with Albumin (Bos taurus), 0.803; in test [12] it was 0.328; in test [13] it was 0.224. Also, the composite z-score in test [14] worked out at 0.724; in test [15], 1.37; in test [16], 0.26; in the test with Sam68 (KHDRBS1), 1.28; in test [17] it was 0.368; in test [18], 1.15. The compound also registered a z-score in test [2] of -0.442. For the same compound, the composite Z-score in [11] was 0.419 (inactive).

On to `NC(=O)[C@@H]1[C@H]2C(=O)O[C@H](c3ccccc3)[C@H](c3ccccc3)N2[C@H](c2ccccc2OCCO)[C@@]12C(=O)Nc1ccc(C#CCCO)cc12`, for which the composite z-score is 0.42 in test [1]; -0.388 in test [3]; 0.613 in test [4]; 0.154 in test [5]; -0.226 in test [6]; -0.221 in [7]. For the same compound, the composite z-score is -0.139 in test [8]; 0.0571 in [9]; 1.18 in test [10]; 0.59 with Albumin (Bos taurus); -0.218 in test [12]; -0.147 in test [13]. In addition, the composite z-score in [14] was 0.71; in [15] it was 0.663; in test [16], 0.148; in the test on Sam68 (KHDRBS1), 0.13; in [17], -0.68; in test [18], 1.18. This compound yielded a z-score in [2] of -1.02. For the same compound, the composite Z-score in test [11] is -0.309 (inactive).

In the case of `COc1ccc([Si](C)(C)[C@@H]2[C@@H](CCO)O[C@]3(C(=O)N(Cc4ccccc4)c4ccc(N5C(=O)COc6ccccc65)cc43)[C@H]2C)cc1`, the composite z-score was 1.23 in [1]; 0.0529 in [3]; 0.953 in test [4]; 0.838 in test [5]; -0.129 in [6]; -0.0626 in test [7]. The composite z-score in test [8] was -0.194; in test [9], 0.462; in test [10], 0.31; in the test with Albumin (Bos taurus) it was 0.187; in test [12], -0.0077; in test [13] it was -0.0731. For the same compound, the composite z-score is 0.426 in test [14]; 0.841 in test [15]; 0.719 in test [16]; 0.929 in the test with Sam68 (KHDRBS1); -0.237 in [17]; 0.822 in test [18]. The same compound came in with a z-score in test [2] of -4.11. Also, the composite Z-score in test [11] is 0.685 (inactive).

Regarding `OCCCC1=CC(c2cccs2)N(Cc2cccc(OC(F)(F)F)c2)CC1` (stereo not given), the composite z-score in test [1] is -0.571; in [3], -0.0424; in [4], -0.957; in test [5], 0.639; in test [6], -0.13; in [7] it was -0.221. Also, the composite z-score in [8] is 1.41; in test [9], -0.0673; in test [10], -0.0302; with Albumin (Bos taurus), 0.659; in [12], -0.147; in test [13], 0.072. Further, the composite z-score in test [14] was 0.389; in test [15] it was 0.0426; in test [16], 0.144; with Sam68 (KHDRBS1) it was -0.184; in test [17], -0.258; in [18], -0.659. In [2], this compound yielded a z-score of -2.1. The composite Z-score in test [11] was -0.0774 (inactive).

Consider `COCCCNC(=O)[C@@]1(Cc2ccccc2)COC(c2ccc(OCCCO)cc2)=N1`, for which the composite z-score in [1] is 0.952; in test [3], -1.08; in test [4], 0.525; in test [5], 0.361; in test [6], 0.199; in test [7], 0.289. In addition, the composite z-score is -0.573 in test [8]; 1.03 in [9]; 0.943 in test [10]; 0.838 in the test with Albumin (Bos taurus); 0.0813 in test [12]; -0.0307 in test [13]. In addition, the composite z-score is 0.739 in [14]; 3.02 in [15]; 0.77 in test [16]; 1.31 in the test on Sam68 (KHDRBS1); -0.554 in [17]; 0.825 in test [18]. Besides, the z-score in [2] was -0.409. The composite Z-score in test [11] was 0.6 (inactive).
